Our source for the outcome and AC50 values is PubChem BioAssay (EPA / NIEHS).

The target in experiment [1] is zebrafish Estrogen Receptor (ESR1), esr1 (gene 259252) (UniProt P57717). The experiment can be described thus: ATG_zfER1_XSP1: Attagene TRANS-FACTORIAL Multi-Species (XSP1) HepG2 Assay for zebrafish Estrogen Receptor (ESR1) (AID 2283772). In a few lines: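 Readout: fluorescent reporter mRNA, RT-PCR plus FAM labelling, HpaI digest, capillary electrophoresis; gain-of-signal fit vs DMSO. HepG2, transient multi-reporter TRANS (NR-GAL4 chimera), 24 h chemical exposure, 3 nM 6-alpha-fluorotestosterone co-added.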

Experiment [2] relates to zebrafish Estrogen Receptor (ESR2B), gene 317733. The experiment can be described thus: ATG_zfER2b_XSP1: Attagene TRANS-FACTORIAL Multi-Species (XSP1) HepG2 Assay for zebrafish Estrogen Receptor (ESR2B) (AID 2283773). In a few lines:
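HepG2 cells transiently transfected with GAL4-UAS reporter units for chimeric zebrafish ER2b-Gal4, with 3 nM 6-alpha-fluorotestosterone present; reporter mRNA measured 24 h after dosing by RT-PCR and capillary electrophoresis, gain versus DMSO.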

The test system of experiment [3] is frog Estrogen Receptor (ESR2), gene 100174814. The experiment can be described thus: ATG_frER2_XSP1: Attagene TRANS-FACTORIAL Multi-Species (XSP1) HepG2 Assay for frog Estrogen Receptor (ESR2) (AID 2283774). In a few lines: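 HepG2 cells transiently transfected with GAL4-UAS reporter units expressing chimeric frog ER-Gal4; 3 nM 6-alpha-fluorotestosterone present. After 24 h dosing, reporter mRNA quantified by RT-PCR and capillary electrophoresis; gain-of-signal fitted relative to DMSO.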

Experiment [4] is described as follows: ACEA_AR_antagonist_AUC_viability: ACEA Biosciences xCELLigence Real-Time Cell Analysis on Androgen Receptor Antagonism for Viability (AID 2283776).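 Further: hits lower the growth signal relative to DMSO meaning cytotoxicity.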 In a few lines:
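22Rv1 human prostate cancer cells were seeded on electrode plates, monitored overnight, then exposed to eight 1:4 dilutions from 100 uM final. Impedance-based growth kinetics at 80 h gave an AUC viability endpoint normalized to DMSO.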

In experiment [5] the test system is frog Estrogen Receptor (ESR1), gene 398734. Put plainly: ATG_frER1_XSP1: Attagene TRANS-FACTORIAL Multi-Species (XSP1) HepG2 Assay for frog Estrogen Receptor (ESR1) (AID 2283777). In a few lines:
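HepG2 cells transiently transfected with frog ER–GAL4 chimera and GAL4-UAS reporter, with 3 nM 6-alpha-fluorotestosterone present; 24 h dosing, reporter mRNA quantified by RT-PCR and capillary electrophoresis, gain of signal versus DMSO.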

In experiment [6] the test system is zebrafish Estrogen Receptor (ESR2A), gene 317734. Put plainly: ATG_zfER2a_XSP1: Attagene TRANS-FACTORIAL Multi-Species (XSP1) HepG2 Assay for zebrafish Estrogen Receptor (ESR2A) (AID 2283778). In a few lines:
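HepG2 cells transiently transfected with GAL4-UAS reporter units driven by a zebrafish ESR2A–Gal4 chimera; 24 h compound exposure with 3 nM 6-alpha-fluorotestosterone present. Reporter mRNA measured by RT-PCR with fluorescent capillary electrophoresis, fitted positive versus DMSO.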

Experiment [7] concerns the target chicken Estrogen Receptor (ESR1), ESR1 (gene 396099) (UniProt P06212). The experiment can be described thus: ATG_chERa_XSP1: Attagene TRANS-FACTORIAL Multi-Species (XSP1) HepG2 Assay for chicken Estrogen Receptor (ESR1) (AID 2283779). In a few lines: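 HepG2 cells transiently transfected with GAL4-UAS reporter units for chimeric chicken ERα-Gal4, dosed 24 h with 3 nM 6-alpha-fluorotestosterone present. Reporter mRNA by RT-PCR and capillary electrophoresis; gain-of-signal fit versus DMSO.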

Experiment [8] addresses Estrogen receptor (Homo sapiens) (UniProt P03372). Put plainly: ATG_hERa_XSP1: Attagene TRANS-FACTORIAL Multi-Species (XSP1) HepG2 Assay for human Estrogen Receptor (ESR1) (AID 2283780). In a few lines:
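HepG2 cells transiently transfected with GAL4-UAS reporter units and chimeric NR-Gal4 constructs; 24 h after dosing, reporter mRNA quantified by RT-PCR and capillary electrophoresis. Medium contained 3 nM 6-alpha-fluorotestosterone; activity fitted as gain-of-signal versus DMSO.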

The test system of experiment [9] is turtle Estrogen Receptor (ESR1), gene 101933533. Put plainly: ATG_trERa_XSP1: Attagene TRANS-FACTORIAL Multi-Species (XSP1) HepG2 Assay for turtle Estrogen Receptor (ESR1) (AID 2283781). In a few lines:
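Turtle ERa as a GAL4 chimera in transiently transfected HepG2 cells; reporter mRNA quantified 24 h after dosing by RT-PCR and capillary electrophoresis. 3 nM 6-alpha-fluorotestosterone present; gain of signal versus DMSO.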

A short description of experiment [10]: ACEA_ER_AUC_viability: ACEA Biosciences xCELLigence Real-Time Cell Analysis on Estrogen Receptor Agonism for Viability (AID 2283782).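 Further: continuous compound exposure with impedance area under curve over 80 h; hit means loss of impedance signal meaning reduced cell growth or viability.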 In a few lines:
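T47D cells preconditioned in phenol red-free RPMI with charcoal-stripped FBS, then dosed with 8-point 1:4 series from 100 uM (up to 0.5% DMSO). Impedance monitored up to ~80 h; area-under-curve loss versus DMSO taken as viability.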

Experiment [11] is described as follows: ACEA_AR_agonist_AUC_viability: ACEA Biosciences xCELLigence Real-Time Cell Analysis on Androgen Receptor Agonism for Viability (AID 2283775).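 On AC50: viability read 80 hours after compound addition.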 In a few lines:
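Real-time impedance tracking of 22Rv1 growth, readings every 5 min for 5 h then hourly; area-under-curve viability endpoint at 80 hours, relative to DMSO. Compounds at eight concentrations, 1:4 steps, top 100 uM, n = 2.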

For experiment [12], the target named is Luciferin 4-monooxygenase (Photinus pyralis) (UniProt P08659). The experiment can be described thus: CCTE_Simmons_QuantiLum_inhib_2: CCTE's Firefly Luciferase Inhibition Assay, Simmons Lab (AID 2283767).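 Further: potency for inhibitors that lower luciferase luminescence relative to DMSO.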 In a few lines:
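Luminescence loss relative to DMSO vehicle defines inhibition; detection reagent containing 150 uM D-luciferin and 147 uM dATP (final, pH 7.8) is injected immediately before each read. Enzyme is preincubated with an 8-point titration (5 nM–87.5 uM final) for 30 min at 37C.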

Experiment [13] relates to chicken Androgen Receptor (AR), gene 422165. The experiment can be described thus: ATG_chAR_XSP1: Attagene TRANS-FACTORIAL Multi-Species (XSP1) HepG2 Assay for chicken Androgen Receptor (AR) (AID 2283768). In a few lines: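 HepG2 cells transiently transfected with multiplexed GAL4-UAS reporter units expressing chimeric chicken AR-Gal4; 3 nM 6-alpha-fluorotestosterone for partial AR stimulation; 24 h after dosing, reporter mRNA by RT-PCR and capillary electrophoresis, gain-of-signal versus DMSO.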

Experiment [14] relates to zebrafish Androgen Receptor (AR), gene 100005148. The experiment can be described thus: ATG_zfAR_XSP1: Attagene TRANS-FACTORIAL Multi-Species (XSP1) HepG2 Assay for zebrafish Androgen Receptor (AR) (AID 2283771). In a few lines: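 HepG2 cells were transiently transfected with a zebrafish AR-GAL4 reporter system and partially stimulated with 3 nM 6-alpha-fluorotestosterone. Reporter mRNA was measured after 24 h dosing by RT-PCR with capillary electrophoresis, and gain-of-signal was fitted relative to DMSO.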

Experiment [15] is described as follows: STM_H9_NormalizedViability: Cytotoxicity Assessment at 120 hours in the Stemina devTOX quickPredict H9 human embryonic stem cell (hESC)-based Assay (AID 2283784). In a few lines:
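Pluripotent H9 cells dosed, fresh medium plus compound q24h → cell layer read by CellTiter-Fluor → RFU blank-corrected, normalized to DMSO 0.1% mean. Loss-of-signal fit, DMSO as baseline.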

Results filed as inconclusive are left out. The source made the active and inactive calls. How the source made its calls: active means hit-call score of the fitted dose curve at least 0.9, where 1 is the maximum; inconclusive means response in the unintended direction; inactive means score below 0.9.

What is called AC50 is the midpoint of the concentration-response curve, whichever way the signal moves.

Sequence of chicken Estrogen Receptor (ESR1), ESR1 (gene 396099) (P06212 whole entry, looked up, the tested form may be a part): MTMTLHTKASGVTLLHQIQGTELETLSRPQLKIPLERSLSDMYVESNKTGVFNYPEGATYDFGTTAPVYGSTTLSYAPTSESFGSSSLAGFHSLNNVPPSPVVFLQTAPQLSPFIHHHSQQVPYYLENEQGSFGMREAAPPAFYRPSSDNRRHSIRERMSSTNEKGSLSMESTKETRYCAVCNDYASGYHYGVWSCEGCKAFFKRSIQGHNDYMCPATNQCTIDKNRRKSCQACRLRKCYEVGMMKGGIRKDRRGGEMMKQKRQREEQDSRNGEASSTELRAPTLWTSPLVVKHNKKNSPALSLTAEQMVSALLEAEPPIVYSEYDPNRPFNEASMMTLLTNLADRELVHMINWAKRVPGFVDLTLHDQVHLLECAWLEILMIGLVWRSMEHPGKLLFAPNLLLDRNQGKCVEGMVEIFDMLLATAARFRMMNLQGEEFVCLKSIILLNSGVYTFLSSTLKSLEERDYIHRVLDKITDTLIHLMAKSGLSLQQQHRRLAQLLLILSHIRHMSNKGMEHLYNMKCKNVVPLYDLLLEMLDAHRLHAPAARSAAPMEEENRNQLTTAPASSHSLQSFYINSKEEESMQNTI
Sequence of zebrafish Estrogen Receptor (ESR1), esr1 (gene 259252) (P57717 whole entry, looked up, the tested form may be a part): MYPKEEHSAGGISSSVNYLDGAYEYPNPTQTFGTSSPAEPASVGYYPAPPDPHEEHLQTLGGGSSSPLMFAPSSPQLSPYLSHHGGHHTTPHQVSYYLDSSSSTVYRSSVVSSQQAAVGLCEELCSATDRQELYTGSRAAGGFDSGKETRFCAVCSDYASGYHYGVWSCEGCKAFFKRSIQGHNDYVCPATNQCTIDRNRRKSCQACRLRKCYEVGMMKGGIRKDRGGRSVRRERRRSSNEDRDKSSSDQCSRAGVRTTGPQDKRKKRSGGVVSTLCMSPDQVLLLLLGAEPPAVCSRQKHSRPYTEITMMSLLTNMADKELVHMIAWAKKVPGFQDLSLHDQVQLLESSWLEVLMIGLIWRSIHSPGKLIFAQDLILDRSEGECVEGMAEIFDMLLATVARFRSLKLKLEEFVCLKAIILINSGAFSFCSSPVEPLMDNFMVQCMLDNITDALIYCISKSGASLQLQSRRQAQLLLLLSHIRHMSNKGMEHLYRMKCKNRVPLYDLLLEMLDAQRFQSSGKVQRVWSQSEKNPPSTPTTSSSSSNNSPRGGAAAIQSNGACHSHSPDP
Sequence of Estrogen receptor (Homo sapiens) (P03372 whole entry, looked up, the tested form may be a part): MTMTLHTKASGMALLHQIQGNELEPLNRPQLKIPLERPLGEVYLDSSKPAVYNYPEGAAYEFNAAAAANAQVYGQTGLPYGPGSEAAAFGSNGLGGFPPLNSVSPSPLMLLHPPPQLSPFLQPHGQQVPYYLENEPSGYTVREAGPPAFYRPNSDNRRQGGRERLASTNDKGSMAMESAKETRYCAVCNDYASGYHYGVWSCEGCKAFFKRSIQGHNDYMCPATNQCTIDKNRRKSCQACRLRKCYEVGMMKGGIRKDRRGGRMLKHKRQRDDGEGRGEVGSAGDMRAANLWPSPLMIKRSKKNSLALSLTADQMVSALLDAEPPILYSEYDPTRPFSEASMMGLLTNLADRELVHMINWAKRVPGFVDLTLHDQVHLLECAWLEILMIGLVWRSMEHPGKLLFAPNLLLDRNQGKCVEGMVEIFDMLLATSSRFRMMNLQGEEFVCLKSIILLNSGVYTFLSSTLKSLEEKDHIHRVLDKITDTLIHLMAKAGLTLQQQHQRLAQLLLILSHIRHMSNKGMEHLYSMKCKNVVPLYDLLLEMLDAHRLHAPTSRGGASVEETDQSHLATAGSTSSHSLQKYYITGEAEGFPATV
Sequence of Luciferin 4-monooxygenase (Photinus pyralis) (P08659 whole entry, looked up): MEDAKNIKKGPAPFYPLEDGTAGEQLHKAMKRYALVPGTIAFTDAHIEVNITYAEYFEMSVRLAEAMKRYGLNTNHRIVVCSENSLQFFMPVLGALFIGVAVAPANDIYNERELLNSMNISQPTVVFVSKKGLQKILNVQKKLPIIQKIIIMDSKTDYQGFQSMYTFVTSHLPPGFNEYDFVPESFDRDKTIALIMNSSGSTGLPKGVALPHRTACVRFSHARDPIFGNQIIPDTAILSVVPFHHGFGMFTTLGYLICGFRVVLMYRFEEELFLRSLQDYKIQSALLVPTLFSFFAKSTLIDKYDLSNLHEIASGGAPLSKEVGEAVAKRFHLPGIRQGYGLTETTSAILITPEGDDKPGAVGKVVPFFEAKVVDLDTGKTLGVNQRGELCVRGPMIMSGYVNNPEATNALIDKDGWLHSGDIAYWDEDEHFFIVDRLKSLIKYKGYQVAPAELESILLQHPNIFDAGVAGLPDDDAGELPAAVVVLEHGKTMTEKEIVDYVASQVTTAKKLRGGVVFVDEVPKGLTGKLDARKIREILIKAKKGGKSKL

As to `Clc1ccc(C(c2ccc(Cl)cc2)C(Cl)Cl)cc1`, the compound was classed as inactive in [1]. The half-maximal activity concentration (AC50) in experiment [2] was 7.14 µM (active); in [3], 6.82 µM (active); in [4], 18.1 µM (active); in experiment [5], 8.6 µM (active); in experiment [6], 17.8 µM (active); in [7] it was 10.1 µM (active). Also, the half-maximal activity concentration (AC50) was 16.4 µM (active) in experiment [8], 26.4 µM (active) in experiment [9] and 26.1 µM (active) in [10].
For the compound `CCC12COCN1COC2`, the outcome in experiment [11] and in experiment [4] was inactive.
In the case of `[As]#[In]`, the call in experiment [11] and in [4] was inactive.
`CCCCCCCCOC(=O)c1ccc(C(=O)OCCCCCCCC)c(C(=O)OCCCCCCCC)c1`: the compound was classed as inactive in [11], in [4] and in [10].
As to `c1ccc(NNc2ccccc2)cc1`, the concentration at half-maximal activity (AC50) in experiment [12] was 20.4 µM (active). For the same compound, in [10], the outcome was inactive.
For the compound `CCC[CH2][Sn]([Cl])([CH2]CCC)[CH2]CCC`, the AC50 in experiment [13] is 0.334 µM (active); in experiment [3], 0.528 µM (active); in experiment [4], 0.631 µM (active); in [10], 0.767 µM (active); in experiment [15] it was 0.642 µM (active). Further, the call in experiment [14], in experiment [2], in [5], in experiment [6] and in [8] was inactive.
In the case of `CC(C)(C)OOC(=O)c1ccccc1`, the compound was classed as inactive in experiment [4] and in experiment [10].
For `O=C(N[C@H](c1ccccc1)[C@@H]1CN2CCC1CC2)c1c(Cl)ccc(C(F)(F)F)c1Cl`, the figures for the AC50 in experiment [11], in experiment [4] and in experiment [10] were 62.8 µM (active), 55.8 µM (active) and 61.2 µM (active), respectively.
On to `Clc1ccc(C(c2ccc(Cl)cc2)C(Cl)(Cl)Cl)cc1`, for which the call in experiment [14], in [4] and in experiment [15] was inactive. Also, the AC50 in experiment [1] was 41.7 µM (active); in experiment [2], 1.95 µM (active); in [3], 4.09 µM (active); in [5] it was 1.31 µM (active); in experiment [6], 17.6 µM (active); in [7], 2.52 µM (active). The values for the AC50 in experiment [9] and in experiment [10] were 3.31 µM (active) and 28.4 µM (active), respectively.
Turning to `CC(C)(O)c1cnn2c(-c3ccc(F)c(-c4c(F)cccc4C#N)c3)cnc2n1`, in experiment [11], the compound was called inactive. For the same compound, the half-maximal activity concentration (AC50) in [4] is 51.1 µM (active).
